Assay results: the supplement of paper PMC10849652
Of roughly 7,900 targets only a part is listed; those with a hit were picked by preference. About 0.6% of all pairs of compound and target were hits. Unmarked numbers belong to inactive results.

compound: O=C(CCCCCCC(=O)Nc1ccccc1)NO [vorinostat]; assay: log2 fold change, soluble protein after heating vs DMSO (PISA); higher = thermal stabilisation; K562 cells, 10 uM, 30 min; active = over 0.2 and 3.5 SD of the protein, either way, in both replicates (recomputed)
Procedure, shortened: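 K562 cells (2×10^6 cells/mL) were treated with 10 μM compound for 30 min, and aliquots were heated for 3 min over 48°C-58°C. Pooled aliquots were extracted in PBS with 0.5% NP-40 at 4°C, and the supernatant after 21,000xg for 90 min was measured by TMTpro 16plex LC-MS/MS with channel sums equalised. Reported thermal stability, relative to control samples and from duplicates, is a log2 fold change.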

UniProt Q96KA5, sequence (Q96KA5 whole entry, looked up): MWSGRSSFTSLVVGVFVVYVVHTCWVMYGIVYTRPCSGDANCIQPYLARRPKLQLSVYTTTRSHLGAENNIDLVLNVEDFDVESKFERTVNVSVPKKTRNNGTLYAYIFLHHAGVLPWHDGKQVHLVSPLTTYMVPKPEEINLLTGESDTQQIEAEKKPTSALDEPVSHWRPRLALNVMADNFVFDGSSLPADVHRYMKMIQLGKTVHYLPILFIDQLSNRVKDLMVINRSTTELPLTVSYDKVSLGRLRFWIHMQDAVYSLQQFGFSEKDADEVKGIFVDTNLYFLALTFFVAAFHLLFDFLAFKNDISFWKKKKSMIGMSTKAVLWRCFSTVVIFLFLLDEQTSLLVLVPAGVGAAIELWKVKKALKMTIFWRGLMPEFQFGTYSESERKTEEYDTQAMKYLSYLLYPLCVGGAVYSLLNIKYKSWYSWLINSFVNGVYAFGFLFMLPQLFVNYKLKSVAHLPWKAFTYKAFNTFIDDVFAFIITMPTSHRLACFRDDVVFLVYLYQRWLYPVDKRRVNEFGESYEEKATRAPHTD
UniProt O14578, sequence (O14578 whole entry, looked up): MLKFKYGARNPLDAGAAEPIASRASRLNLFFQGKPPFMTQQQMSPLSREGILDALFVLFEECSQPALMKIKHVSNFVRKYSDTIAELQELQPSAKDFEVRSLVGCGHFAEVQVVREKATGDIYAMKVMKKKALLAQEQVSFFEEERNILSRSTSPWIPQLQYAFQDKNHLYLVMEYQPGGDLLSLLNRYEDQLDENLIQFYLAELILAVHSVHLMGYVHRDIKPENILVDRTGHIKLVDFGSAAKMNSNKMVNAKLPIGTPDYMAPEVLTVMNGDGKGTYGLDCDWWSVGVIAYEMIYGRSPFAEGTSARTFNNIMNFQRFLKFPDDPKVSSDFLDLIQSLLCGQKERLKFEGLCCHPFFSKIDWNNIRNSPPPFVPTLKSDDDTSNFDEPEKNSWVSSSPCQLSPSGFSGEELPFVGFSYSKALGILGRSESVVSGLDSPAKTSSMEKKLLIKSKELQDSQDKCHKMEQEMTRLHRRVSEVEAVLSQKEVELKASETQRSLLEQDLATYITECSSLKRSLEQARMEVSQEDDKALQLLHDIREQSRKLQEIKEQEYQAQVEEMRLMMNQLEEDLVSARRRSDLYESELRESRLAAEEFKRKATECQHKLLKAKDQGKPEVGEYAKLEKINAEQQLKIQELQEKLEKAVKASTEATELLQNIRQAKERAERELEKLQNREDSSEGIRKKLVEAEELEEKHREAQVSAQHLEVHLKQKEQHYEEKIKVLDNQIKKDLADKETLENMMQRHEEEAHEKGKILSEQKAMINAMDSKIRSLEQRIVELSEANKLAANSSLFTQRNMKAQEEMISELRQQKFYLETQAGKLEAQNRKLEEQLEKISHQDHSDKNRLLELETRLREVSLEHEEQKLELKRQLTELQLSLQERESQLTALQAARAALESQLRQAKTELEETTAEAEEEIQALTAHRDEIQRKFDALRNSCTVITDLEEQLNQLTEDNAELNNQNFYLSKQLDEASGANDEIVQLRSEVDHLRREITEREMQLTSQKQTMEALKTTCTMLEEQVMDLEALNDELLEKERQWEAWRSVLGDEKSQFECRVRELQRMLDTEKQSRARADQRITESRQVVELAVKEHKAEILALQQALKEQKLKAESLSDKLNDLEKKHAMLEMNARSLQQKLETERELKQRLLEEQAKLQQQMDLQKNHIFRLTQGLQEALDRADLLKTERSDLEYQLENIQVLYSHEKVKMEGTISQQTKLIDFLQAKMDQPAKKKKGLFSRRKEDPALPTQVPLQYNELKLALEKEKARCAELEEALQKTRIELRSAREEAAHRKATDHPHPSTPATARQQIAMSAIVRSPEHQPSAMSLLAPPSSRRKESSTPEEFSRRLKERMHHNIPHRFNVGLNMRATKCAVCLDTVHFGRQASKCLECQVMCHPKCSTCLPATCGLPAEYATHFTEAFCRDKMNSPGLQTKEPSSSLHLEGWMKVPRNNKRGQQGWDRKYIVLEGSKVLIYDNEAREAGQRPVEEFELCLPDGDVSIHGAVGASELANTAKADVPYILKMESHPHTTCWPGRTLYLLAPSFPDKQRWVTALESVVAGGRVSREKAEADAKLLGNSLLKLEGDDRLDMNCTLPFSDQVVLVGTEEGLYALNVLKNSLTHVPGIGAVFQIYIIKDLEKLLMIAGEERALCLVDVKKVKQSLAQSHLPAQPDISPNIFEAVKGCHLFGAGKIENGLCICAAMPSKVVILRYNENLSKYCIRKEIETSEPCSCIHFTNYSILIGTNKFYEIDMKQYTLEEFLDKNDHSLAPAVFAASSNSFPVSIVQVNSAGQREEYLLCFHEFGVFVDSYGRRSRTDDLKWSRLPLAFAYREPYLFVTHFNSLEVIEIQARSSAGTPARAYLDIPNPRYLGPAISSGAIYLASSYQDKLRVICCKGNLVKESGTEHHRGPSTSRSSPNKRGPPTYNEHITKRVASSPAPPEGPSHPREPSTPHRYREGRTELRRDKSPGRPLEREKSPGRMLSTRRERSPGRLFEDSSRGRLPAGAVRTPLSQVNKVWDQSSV
UniProt P48729, sequence (P48729 whole entry, looked up): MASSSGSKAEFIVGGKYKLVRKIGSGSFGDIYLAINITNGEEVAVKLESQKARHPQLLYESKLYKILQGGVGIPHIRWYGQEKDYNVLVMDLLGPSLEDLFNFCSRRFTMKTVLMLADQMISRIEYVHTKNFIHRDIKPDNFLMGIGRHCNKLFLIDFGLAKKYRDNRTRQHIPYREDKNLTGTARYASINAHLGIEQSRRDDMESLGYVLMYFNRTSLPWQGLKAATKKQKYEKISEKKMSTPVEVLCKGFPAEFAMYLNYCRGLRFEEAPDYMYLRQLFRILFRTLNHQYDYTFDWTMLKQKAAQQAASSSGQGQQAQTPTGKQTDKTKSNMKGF
UniProt Q9NZN8, sequence (Q9NZN8 whole entry, looked up): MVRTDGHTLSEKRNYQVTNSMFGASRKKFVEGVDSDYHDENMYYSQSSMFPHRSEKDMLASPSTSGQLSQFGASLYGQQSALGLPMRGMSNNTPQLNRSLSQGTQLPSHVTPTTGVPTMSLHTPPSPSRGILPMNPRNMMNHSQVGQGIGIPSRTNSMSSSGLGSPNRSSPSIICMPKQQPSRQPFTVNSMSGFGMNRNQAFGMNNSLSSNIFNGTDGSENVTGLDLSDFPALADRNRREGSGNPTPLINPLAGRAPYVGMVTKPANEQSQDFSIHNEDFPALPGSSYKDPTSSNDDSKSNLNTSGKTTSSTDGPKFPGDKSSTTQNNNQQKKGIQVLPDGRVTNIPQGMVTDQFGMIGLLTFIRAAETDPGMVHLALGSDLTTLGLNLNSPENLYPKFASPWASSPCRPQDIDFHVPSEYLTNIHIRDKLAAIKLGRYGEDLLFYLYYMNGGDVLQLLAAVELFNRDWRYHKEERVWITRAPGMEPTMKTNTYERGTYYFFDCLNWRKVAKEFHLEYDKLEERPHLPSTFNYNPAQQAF
UniProt Q8N1A6, sequence (Q8N1A6 whole entry, looked up): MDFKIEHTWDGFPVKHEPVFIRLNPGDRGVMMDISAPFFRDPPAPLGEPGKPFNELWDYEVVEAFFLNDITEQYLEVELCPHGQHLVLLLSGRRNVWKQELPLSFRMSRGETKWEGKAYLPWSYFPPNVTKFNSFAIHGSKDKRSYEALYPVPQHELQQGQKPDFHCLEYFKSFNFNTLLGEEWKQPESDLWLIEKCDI
UniProt Q99439, sequence (Q99439 whole entry, looked up): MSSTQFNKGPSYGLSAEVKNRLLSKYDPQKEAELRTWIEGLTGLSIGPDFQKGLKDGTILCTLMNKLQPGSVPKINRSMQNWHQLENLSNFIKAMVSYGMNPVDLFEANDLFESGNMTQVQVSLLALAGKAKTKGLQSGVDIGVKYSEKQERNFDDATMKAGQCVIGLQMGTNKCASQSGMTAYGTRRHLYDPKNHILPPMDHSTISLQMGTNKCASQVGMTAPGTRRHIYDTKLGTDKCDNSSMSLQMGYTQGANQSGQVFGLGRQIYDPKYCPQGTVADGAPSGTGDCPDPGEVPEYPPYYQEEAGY
UniProt Q9P031, sequence (Q9P031 whole entry, looked up): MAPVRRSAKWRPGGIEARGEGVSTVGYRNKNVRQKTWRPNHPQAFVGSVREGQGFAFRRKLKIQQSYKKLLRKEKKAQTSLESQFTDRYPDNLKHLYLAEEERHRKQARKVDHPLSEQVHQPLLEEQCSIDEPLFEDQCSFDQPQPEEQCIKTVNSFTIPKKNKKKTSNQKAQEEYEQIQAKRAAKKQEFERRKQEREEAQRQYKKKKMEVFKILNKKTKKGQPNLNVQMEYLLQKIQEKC
UniProt P09497, sequence (P09497 whole entry, looked up): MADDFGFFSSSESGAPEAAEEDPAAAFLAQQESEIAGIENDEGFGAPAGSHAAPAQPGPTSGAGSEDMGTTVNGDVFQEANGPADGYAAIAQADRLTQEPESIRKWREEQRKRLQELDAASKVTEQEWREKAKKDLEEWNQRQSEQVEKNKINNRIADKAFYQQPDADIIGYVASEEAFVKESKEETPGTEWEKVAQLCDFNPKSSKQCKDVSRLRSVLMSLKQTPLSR
UniProt O95628, sequence (O95628 whole entry, looked up): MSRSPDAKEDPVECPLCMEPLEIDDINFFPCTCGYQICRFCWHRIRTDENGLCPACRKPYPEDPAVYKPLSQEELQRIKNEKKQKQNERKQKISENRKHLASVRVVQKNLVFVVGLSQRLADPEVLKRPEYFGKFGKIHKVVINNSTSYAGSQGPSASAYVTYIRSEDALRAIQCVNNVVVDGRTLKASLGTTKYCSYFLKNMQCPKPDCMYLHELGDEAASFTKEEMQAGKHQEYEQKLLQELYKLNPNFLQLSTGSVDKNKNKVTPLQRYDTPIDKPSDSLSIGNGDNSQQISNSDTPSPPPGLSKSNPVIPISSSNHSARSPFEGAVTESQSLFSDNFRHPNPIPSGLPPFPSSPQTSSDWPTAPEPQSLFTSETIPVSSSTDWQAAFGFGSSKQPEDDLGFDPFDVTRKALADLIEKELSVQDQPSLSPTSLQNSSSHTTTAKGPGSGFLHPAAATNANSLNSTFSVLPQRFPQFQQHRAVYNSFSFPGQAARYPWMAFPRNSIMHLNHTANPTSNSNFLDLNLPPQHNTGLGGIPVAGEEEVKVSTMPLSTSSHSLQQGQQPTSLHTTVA

Target | log2 fold change
CNN2 (UniProt Q99439) | 0.029
CHD4 isoform 2 (UniProt Q14839) | 0.049
CSNK1A1 (UniProt P48729) | -0.087
C4orf33 (UniProt Q8N1A6) | -0.05
CRYM-AS1 (UniProt A6NIL9) | 0.014
CDK16 isoform 2 (UniProt Q00536) | -0.044
CIT isoform 4 (UniProt O14578) | 0.041
CLPTM1L (UniProt Q96KA5) | 0.023
CNOT2 (UniProt Q9NZN8) | 0.018
CD151 (UniProt P48509) | -0.025
CSNK2B (UniProt P67870) | 0.021
COX15 (UniProt Q7KZN9) | -0.017
CCNB1 (UniProt P14635) | 0
CBX1 (UniProt P83916) | -0.036
CNOT4 isoform 6 (UniProt O95628) | 0.052
C9orf64 (UniProt Q5T6V5) | 0.167
CLTB (UniProt P09497) | 0.003
CCDC59 (UniProt Q9P031) | -0.099
CALCOCO2 isoform 4 (UniProt Q13137) | -0.006
CPT1A (UniProt P50416) | -0.017
COMMD2 (UniProt Q86X83) | 0.049
CBR1 (UniProt P16152) | -0.041
